Calls of active or inactive are those of the source. Unless noted, no rule for the calls is given here.

Assay [1] in a line: compound effects on lung adenocarcinoma cell viability – A549, calcein-AM fluorescence, 48 h, basal, profiling panel (AID 1162). Also: test concentration not given here. Particulars: higher = more signal.
Assay [2] is described as follows: compound effects on differentiated 3T3-L1 adipocyte viability – cell-based, 3T3-L1 adipocytes, calcein-AM fluorescence, 48 h, basal, profiling panel (AID 1163). Also: test concentration not given here. The note with it: 3T3-L1 adipocytes viability, higher = more signal.
Assay [3] is described as follows: compound effects on hepatocellular carcinoma cell viability – HepG2, calcein-AM fluorescence, 48 h, basal, profiling panel (AID 1164). Also: test concentration not given here. The note with it: higher = more signal.
Assay [4] can be described thus: compound effects on multiple myeloma cell viability – MM1S, calcein-AM fluorescence, 48 h, basal, profiling panel (AID 1165).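 Also: viability of MM1S multiple myeloma cells under basal unstimulated conditions; test concentration not given here.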 Particulars: higher = more signal.
A short description of assay [5]: calcein-AM signal in unstimulated myeloma cells – cell-based, calcein-AM fluorescence, 48 h, PK04 Diversity Set, profiling panel (AID 1166).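 Also: cells grown under basal conditions without added stimulus; test concentration not given here.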 Particulars: RPMI8226 myeloma viability, higher = more signal.
A short description of assay [6]: JC-1 mitochondrial signal, unstimulated HepG2 cells – cell-based, JC-1 fluorescence, 24 h, 100 nL compound, profiling panel (AID 1167). Also: test concentration not given here. The note with it: HepG2 mitochondrial potential, higher = more signal.
Assay [7] is described as follows: JC-1 mitochondrial signal, unstimulated adipocytes – cell-based, JC-1 fluorescence, 3T3-L1 adipocytes, 24 h, 100 nL compound, profiling panel (AID 1168). Also: test concentration not given here. Particulars: JC-1 mitochondrial fluorescence, higher = more signal, called active from +8 up or from −8 down.
Assay [8] in a line: JC-1 mitochondrial signal, unstimulated myeloma cells – cell-based, JC-1 fluorescence, RPMI8226, 24 h, 100 nL compound, profiling panel (AID 1169). Also: test concentration not given here. The note with it: JC-1 mitochondrial potential fluorescence, higher = more signal.
A short description of assay [9]: JC-1 mitochondrial signal, unstimulated MM1S myeloma – cell-based, JC-1 fluorescence, 24 h, 100 nL compound, profiling panel (AID 1170). Also: test concentration not given here. The note with it: MM1S mitochondrial potential, higher = more signal.
The nature of assay [10]: resazurin metabolic signal in A549 cells – cell-based, resazurin fluorescence, 24 h, PK04 Diversity Set, profiling panel (AID 1171). Also: test concentration not given here. The note with it: A549 viability, higher = more signal, called active from +8 up or from −8 down. Background: Resazurin is reduced to fluorescent resorufin, in cell work by metabolically active cells.
Assay [11] in a line: resazurin metabolic signal in HepG2 cells – cell-based, resazurin fluorescence, 24 h, PK04 Diversity Set, profiling panel (AID 1172). Also: test concentration not given here. Particulars: HepG2 viability, higher = more signal.
Assay [12] can be described thus: budding yeast growth changes without added modifier – OD600, strain BY4716, 24 h, basal condition, primary screen (AID 1173). Particulars: S. cerevisiae BY4716 growth, OD600, 24 h; higher = more signal, called active from +8 up or from −8 down.
Assay [13] in a line: viability profiling in MM1S myeloma cells – cell-based, resazurin fluorescence, basal, 24 h, PK04 Diversity Set, profiling panel (AID 1174). Also: test concentration not given here. Particulars: higher = more signal, called active from +8 up or from −8 down.
Assay [14] has as its target Dihydroorotate dehydrogenase (quinone), mitochondrial (Plasmodium falciparum (isolate 3D7)) (UniProt Q08210). As to the kind of experiment: inhibition of P. falciparum DHODH – biochemical, C-terminal His tag, absorbance 600 nm, primary screen (AID 1175).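 Also: recombinant parasite enzyme with a five histidine tag at its C terminus; test concentration not given here.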 The note with it: PfDHODH enzyme, DCIP absorbance 600 nm; higher = more signal, called active from +8 up or from −8 down.

A short description of assay [15]: inhibition of PAO1 biofilm formation – strain PAO1, LB-PBS medium, absorbance 600 nm, primary screen (AID 1176). Also: test concentration not given here. The note with it: P. aeruginosa PAO1 growth/biofilm, A600, 12 h; higher = more signal.
A short description of assay [16]: growth modulation of vineyard yeast isolate – strain RM11-1a, OD600, basal, 24 h, primary screen (AID 1177).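 Also: cultures grown under basal conditions with no added stressor; test concentration not given here.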 Particulars: S. cerevisiae RM11-1a growth, OD600, 24 h; higher = more signal, called active from +8 up or from −8 down.
Assay [17] in a line: growth of efflux-deficient E. coli DRC39 – strain DRC39, OD650, 24 h, E. coli filamentation inducers, primary screen (AID 1178).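 Also: growth measured as culture turbidity by optical density at 650 nm; test concentration not given here.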 Particulars: E. coli DRC39 acrAB, higher = more signal, called active from +8 up or from −8 down.
Assay [18] in a line: growth of efflux-deficient E. coli DRC39 – strain DRC39, OD650, 48 h, E. coli filamentation inducers, primary screen (AID 1179).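 Also: screen aims at cell division blockers that make cells filament.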 Particulars: E. coli DRC39 delta-acrAB growth, higher = more signal, called active from +8 up or from −8 down.
The nature of assay [19]: viability profiling in RPMI8226 myeloma cells – cell-based, resazurin fluorescence, basal, 24 h, PK04 Diversity Set, profiling panel (AID 1180).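 Also: RPMI8826 multiple myeloma cell line at 5000 cells per well; test concentration not given here.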 The note with it: higher = more signal.
Assay [20] concerns the target E3 ubiquitin-protein ligase XIAP (Homo sapiens) (UniProt P98170). As to the kind of experiment: small molecules binding XIAP protein – biophysical, small-molecule microarray, fluorescence 635 nm, primary screen (AID 1181).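 Also: score merges 667 nm emission and signal to noise over triplicate slides.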 Particulars: higher = more signal.

E3 ubiquitin-protein ligase XIAP (Homo sapiens), sequence (P98170 whole entry, looked up): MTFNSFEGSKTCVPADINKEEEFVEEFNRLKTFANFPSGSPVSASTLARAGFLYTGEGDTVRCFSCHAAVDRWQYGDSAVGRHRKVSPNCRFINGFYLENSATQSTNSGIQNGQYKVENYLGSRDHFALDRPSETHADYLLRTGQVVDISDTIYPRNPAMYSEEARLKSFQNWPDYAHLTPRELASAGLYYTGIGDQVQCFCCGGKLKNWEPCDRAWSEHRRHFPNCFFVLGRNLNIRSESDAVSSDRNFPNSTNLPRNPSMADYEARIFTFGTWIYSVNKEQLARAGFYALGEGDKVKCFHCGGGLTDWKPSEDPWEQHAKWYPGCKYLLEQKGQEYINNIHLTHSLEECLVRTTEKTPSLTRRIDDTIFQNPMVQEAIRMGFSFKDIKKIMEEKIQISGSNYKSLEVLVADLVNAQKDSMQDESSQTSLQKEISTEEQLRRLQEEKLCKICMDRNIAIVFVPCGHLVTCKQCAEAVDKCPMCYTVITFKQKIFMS
Dihydroorotate dehydrogenase (quinone), mitochondrial (Plasmodium falciparum (isolate 3D7)), sequence (Q08210 whole entry, looked up): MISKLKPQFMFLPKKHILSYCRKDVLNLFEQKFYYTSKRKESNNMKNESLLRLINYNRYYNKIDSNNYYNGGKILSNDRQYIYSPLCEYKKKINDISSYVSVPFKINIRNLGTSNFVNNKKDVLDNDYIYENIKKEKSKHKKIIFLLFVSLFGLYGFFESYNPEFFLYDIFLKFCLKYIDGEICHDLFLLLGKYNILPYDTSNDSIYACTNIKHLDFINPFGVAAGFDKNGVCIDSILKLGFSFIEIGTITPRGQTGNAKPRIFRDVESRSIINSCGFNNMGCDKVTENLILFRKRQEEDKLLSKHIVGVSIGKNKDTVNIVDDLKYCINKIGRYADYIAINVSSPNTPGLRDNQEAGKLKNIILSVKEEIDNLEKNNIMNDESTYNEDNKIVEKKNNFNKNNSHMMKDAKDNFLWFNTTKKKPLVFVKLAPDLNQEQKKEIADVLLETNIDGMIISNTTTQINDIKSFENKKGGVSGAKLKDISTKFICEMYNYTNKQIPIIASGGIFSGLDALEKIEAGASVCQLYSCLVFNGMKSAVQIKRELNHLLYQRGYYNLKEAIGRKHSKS

In the case of `CCc1cc2c(nc1CC)CCN(CCC(C)=NOCC[C@@H]1C=C[C@H](OC(C)=O)[C@@H](COC(C)=O)O1)C2`, the z-score in assay [1] was 0.34; in assay [2], 0.63; in assay [3] it was 0.679; in assay [4] it was -0.47; in assay [5], 0.123; in assay [6] it was 1.45. Besides, the z-score in [7] is -1.32 (inactive); in [8], 0.578; in assay [9], -0.13; in assay [10], 0.29 (inactive); in assay [11] it was 0.0383; in assay [12], 0.859 (inactive). The z-score in [13] was -0.123 (inactive); in assay [15], 0.122 (inactive); in [16], 1.23 (inactive); in assay [17] it was -0.157 (inactive); in assay [18], -1.33 (inactive); in [19], 0.154. In addition, the composite z-score in [14] is 0.903 (inactive); in [20], -0.212.
In the case of `COC(=O)[C@H](C)NC(=O)CCC1CC(OC(=O)NCc2cccc3ccccc23)CC2(CCCC(COC(=O)NCc3cccc(C(F)(F)F)c3)O2)O1` (stereo not given in full), the z-score was 0.826 in assay [1]; -0.508 in assay [2]; -0.918 in assay [3]; -3.11 in assay [4]; -0.0274 in assay [5]; -0.707 in assay [6]. For the same compound, the z-score is 0.733 (inactive) in assay [7]; -0.742 in [8]; -0.905 in [9]; -1.16 (inactive) in assay [10]; -0.599 in [11]; -0.458 (inactive) in assay [12]. Moreover, the z-score was 0.47 (inactive) in assay [13]; 0.593 (inactive) in assay [15]; -0.968 (inactive) in assay [16]; -0.289 (inactive) in assay [17]; -0.456 (inactive) in assay [18]; 0.297 in assay [19]. The composite z-score in [14] was -1.5 (inactive); in assay [20], 0.14.
As to `C=CC[C@@H]1C=C[C@H](ON=C(C)CCN2CCCCc3nc(C)c(C)cc32)[C@@H](CO)O1`, the z-score in assay [1] is 0.275; in assay [2], -0.7; in assay [3], -0.389; in assay [4] it was 0.475; in assay [5] it was -0.332; in assay [6], -0.874. In addition, the z-score in assay [7] was -1.84 (inactive); in assay [8], -0.174; in [9] it was -0.514; in assay [10], -0.421 (inactive); in assay [11] it was 0.162; in assay [12], 0.399 (inactive). The z-score in assay [13] was -0.201 (inactive); in assay [15], 0.323 (inactive); in assay [16], 0.334 (inactive); in assay [17], -0.275 (inactive); in assay [18], -0.681 (inactive); in assay [19], -0.103. In addition, the composite z-score in [14] is -0.923 (inactive); in assay [20] it was 0.183.
As for `CCOC(=O)CCN1C(=O)[C@H]2[C@H]3[C@H](O)[C@H](O)CC(=NNC(=O)OCC)[C@H]3CC[C@H]2C1=O`, the z-score is -1.19 in [1]; 0.895 in assay [2]; -0.418 in assay [3]; -2.14 in assay [4]; -3.78 in assay [5]; -0.357 in [6]. The z-score in assay [7] was -1.19 (inactive); in assay [8], -0.541; in assay [9] it was 0.0724; in [10], -0.698 (inactive); in [11], -0.207; in assay [12] it was -1.01 (inactive). The z-score in assay [13] is 0.137 (inactive); in [15], 0.614 (inactive); in assay [16], 0.235 (inactive); in assay [17], -0.216 (inactive); in assay [18], -0.318 (inactive); in [19], -0.0651. Also, the composite z-score is 0.519 (inactive) in assay [14] and 0.106 in assay [20].
On to `CCN1C(=O)[C@H]2[C@H]3[C@H](O)[C@H](O)CC(=NO[C@H](C)c4cn([C@H](CO)Cc5ccccc5)nn4)[C@@H]3CC[C@H]2C1=O`, for which the z-score in [1] is 1.01; in assay [2], -0.922; in assay [3], 0.211; in assay [4] it was -0.824; in assay [5], 0.065; in assay [6], -0.471. Further, the z-score in assay [7] was -1.16 (inactive); in [8], 0.271; in assay [9] it was -0.343; in assay [10] it was -1.13 (inactive); in [11], -0.948; in assay [12], 0.0722 (inactive). Further, the z-score in assay [13] was -1.37 (inactive); in [15], 0.359 (inactive); in [16], -0.141 (inactive); in assay [17] it was 1.44 (inactive); in assay [18] it was 0.829 (inactive); in [19], -1.46. In addition, the composite z-score in assay [14] is -0.613 (inactive); in assay [20], 0.0178.
On to `COc1ccc(COC(=O)NN=C2C[C@@H](O)[C@@H](O)[C@@H]3[C@@H]4C(=O)N([C@@H](C)c5ccccc5)C(=O)[C@@H]4CC[C@H]23)cc1`, for which the z-score is -0.0502 in [1]; 0.155 in [2]; -0.791 in assay [3]; 0.145 in assay [4]; -0.486 in [5]; -0.888 in assay [6]. Also, the z-score in assay [7] was -0.653 (inactive); in assay [8], -0.0767; in assay [9] it was 0.493; in assay [10] it was 0.541 (inactive); in [11], 0.453; in [12], -0.111 (inactive). Also, the z-score in assay [13] is 0.334 (inactive); in assay [15], 0.683 (inactive); in [16], -0.677 (inactive); in assay [17], -0.267 (inactive); in [18], 0.197 (inactive); in [19], 0.818. Moreover, the composite z-score in assay [14] was -0.308 (inactive); in assay [20], 0.0193.
As for `COC(=O)CC=C[C@@H](C)[C@@H](C=NOC[C@@H](O)COCc1ccco1)OC`, the z-score in [1] was 1.3; in [2], -0.921; in assay [3] it was 0.436; in assay [4], 0.195; in assay [5], 0.598; in assay [6] it was -0.327. Also, the z-score in assay [7] was 0.499 (inactive); in [8] it was 0.501; in assay [9] it was -0.281; in assay [10] it was -0.329 (inactive); in assay [11], -0.195; in assay [12] it was -0.656 (inactive). The z-score in [13] is -0.45 (inactive); in assay [15], -1.23 (inactive); in assay [16], 0.12 (inactive); in assay [17] it was 0.539 (inactive); in assay [18], 0.803 (inactive); in [19], 0.11. The results for the composite z-score in assay [14] and in assay [20] were -0.527 (inactive) and 0.0345, respectively.
Consider `CO[C@@H]1COC(=O)[C@H](COCc2ccccc2)NC(=O)CC=C[C@@H](C)[C@H](OC)COC(=O)[C@@H](C)NC(=O)CC=C[C@H]1C`, for which the z-score in assay [1] was 0.759; in assay [2], 0.0006; in assay [3], 0.56; in assay [4], 0.208; in assay [5], -1.54; in [6], 0.648. The z-score in [7] is -0.828 (inactive); in assay [8] it was 0.402; in assay [9], -0.343; in assay [10] it was 0.846 (inactive); in assay [11], 0.532; in [12] it was -1.01 (inactive). For the same compound, the z-score in [13] is -2.05 (inactive); in [15], -0.908 (inactive); in [16] it was 0.496 (inactive); in assay [17], 1.4 (inactive); in assay [18] it was 0.287 (inactive); in assay [19], -0.795. Moreover, the composite z-score in [14] was 0.262 (inactive); in assay [20] it was -0.0939.
On to `COc1ccc(O[C@H]2C=C[C@@H](c3ccccc3)O[C@@H]2CO)cc1`, for which the z-score in assay [1] is 0.109; in assay [2], 0.0705; in assay [3], -0.27; in assay [4] it was -0.307; in [5], -0.0698; in assay [6], 0.194. The z-score in assay [7] is -0.637 (inactive); in assay [8], 0.362; in [9] it was -0.42; in [10], -0.521 (inactive); in [11] it was 0.121; in assay [12], -4.83 (inactive). Moreover, the z-score in assay [13] is 0.222 (inactive); in assay [15], 0.438 (inactive); in [16] it was 0.0505 (inactive); in assay [17] it was 0.137 (inactive); in assay [18], -0.447 (inactive); in [19], -0.5. Besides, the composite z-score in assay [14] is -0.163 (inactive); in assay [20], -0.042.

Values taken from PubChem BioAssay.
